# Most compounds without a hit are left out; they make up all but 2.5% or so of the library.
# rat GALR2 agon = agonists of rat galanin receptor 2 (GALR2). hit rate 0.5% among 16,000. cell-based GALR2 agonist screen. Galanin receptor type 2 (Rattus norvegicus), O08726. activation, % at 10 µM; in the data active = activation above about 15%
# S1P1 agonist = activates the human S1P1 receptor; Sphingosine 1-phosphate receptor 1 (Homo sapiens), P21453; S1P1 agonist cell-based reporter assay; activation, % at 4.5 µM; hit rate 1.5% among 16,000; AID 1044, 2008; in the data active = activation above about 80%
# OPRK1 antag MB = antagonists of human kappa opioid receptor OPRK1, Maybridge library; OPRK1 cells, antagonist mode, fluorescence readout; inhibition, % at 9 µM; hit rate 0.4% among 16,000; AID 652031, 2013; in the data active = inhibition above about 50%
# TLR4-MyD88 inh = inhibitors of human TLR4-MyD88 binding; Toll-like receptor 4 (Homo sapiens), O00206; Cell-based TLR4-MyD88 binding inhibition assay; inhibition, % at 10 µM; hit rate 0.06% among 16,000; in the data active = inhibition above about 45%
# Numbers without * were called inactive; nt = no result shown.
SMILES,rat GALR2 agon,S1P1 agonist,OPRK1 antag MB,TLR4-MyD88 inh
O=S(=O)(c1ccccc1)N1CCN(c2ncnc3sccc23)CC1,-11,92*,-10,-7
CC(=O)c1ccc(S(=O)(=O)c2ccccc2)cc1,-5,0,6,0
CC(C)(C)c1ccc(C(=O)c2ncc[nH]2)cc1,2,103*,-3,15
O/N=C1\COc2ccccc2O1,-6,2,17,0
COC(=O)c1sc(C(F)(F)F)c(-c2ccccc2)c1N,-5,98*,-5,nt
COC(=O)c1cnn(-c2ccc(Cl)cc2)c1C=C(C#N)C#N,-9,-42,75*,-15
O=C(Nc1ccc(Oc2cccc3cccnc23)cc1)c1cccs1,7,5,-6,1
N#CC(N=Nc1ccc2c(c1)COCO2)S(=O)(=O)c1ccccc1 (configuration not stated),-3,10,0,0
CS/C(Nc1ccccc1)=C(/C#N)C(=O)c1cc(-c2ccccc2)c(C(F)(F)F)s1,-2,10,6,-9
O=C(c1ccc(OC(F)(F)F)cc1)c1ncc[nH]1,-5,-16,-21,10
CCOC(=O)c1c(NC(=O)c2ccc3ncccc3c2)sc(C)c1C,42*,-1,-23,nt
CCOC(=O)NC(=S)Nc1ccc(C(C)(C)C)cc1,-6,-16,13,-10
CCCCCCCCCCCC(=O)ON1C(=O)CCC1=O,-3,-5,50*,4
Cn1c(=O)c2cc3cc(Cl)ccc3nc2c2c(=O)n(-c3ccccc3)c(=O)n(-c3ccccc3)c21,-2,-72,70*,1
Cc1nc(C)c(-c2n[nH]c(=S)n2C)s1,-3,-3,5,17
CNc1ncnc(NNC(=O)Nc2ccc(OC(F)(F)F)cc2)c1[N+](=O)[O-],-6,-24,3,9
O=C1NNC(SCc2ccc(Br)cc2)=Nc2ccccc21,-6,96*,0,-8
CCC(C)(C)OC(=O)c1cc([N+](=O)[O-])cc2c1-c1ccc([N+](=O)[O-])cc1C2=O,-10,9,41,-1
Cc1onc(-c2ccccc2)c1NC(=O)Nc1ccc(-n2ccc(C(F)(F)F)n2)cc1,-7,98*,8,3
NNC(=O)C(=O)Nc1ccc(Cl)cc1Cl,-2,-2,29,5
O=C1Nc2ccc(OC(F)(F)F)cc2C1=O,26*,8,13,10
COC(=O)c1cc(C)c(-c2ccc(-c3ccccc3F)cc2)s1,-8,46,7,6
CC(C)(C)c1cc2nc(C(F)(F)F)cc(NNC(=O)Nc3ccc(OC(F)(F)F)cc3)n2n1,0,82*,3,-6
Cc1onc(-c2c(Cl)cccc2Cl)c1C(=O)c1ccccc1,-4,31,-5,-2
O=c1c(/C=N/NC(=S)NCc2ccco2)coc2ccccc12,-2,4,19,-7
SMILES,rat GALR2 agon,S1P1 agonist,OPRK1 antag MB,TLR4-MyD88 inh
Cc1cc(C(=O)NNc2cc(C(F)(F)F)ccc2Cl)n(C(C)(C)C)n1,-8,-15,-3,-9
Cc1csc2ncnc(NNC(=O)c3ccc(Cl)cc3)c12,-11,35,-13,1
S=C(NCc1ccco1)Nc1cccnc1,-8,120*,9,4
O=C(NCc1ccccn1)c1cccnc1SCCS(=O)(=O)c1cccc(C(F)(F)F)c1,3,117*,21,11
Nc1cnc(Oc2c(Cl)cccc2Cl)c(C(F)(F)F)c1,-5,86*,0,10
CSC1=NCCCN1C(=O)c1c(-c2c(F)cccc2Cl)noc1C,-1,4,-11,nt
C[n+]1cccc(-c2n[nH]c(-c3ccccc3)n2)c1,-7,110*,8,8
CN(C)c1ccc(-n2nnnc2SCc2ccc(Cl)cc2)cc1,1,-1,59*,-11
CN=C(C)/C(C(=O)OC)=C(/O)c1ccc(C(F)(F)F)cc1,-7,-4,-8,-8
COC(=O)c1cc(-c2ccc(OC)cc2)c(-c2ccc(OC)cc2)s1,-12,6,78*,-10
COc1ccc(CCN2C(=O)CCC(C(=O)O)C2c2cc(OC)c(OC)c(OC)c2)cc1OC (configuration not stated),-7,116*,-8,8
Clc1ccc(-c2nc(CN3CCOCC3)cs2)cc1,-11,102*,-13,2
CN(C)/C=C(\C#N)C(=O)Nc1ccc(F)c(Cl)c1,-5,30,4,nt
